Measurements: PubChem BioAssay (NCATS)
Results filed as inconclusive are left out. The source made the active and inactive calls. Unless noted, the call rests on the fitted dose curve; in most records, active means well fitted curve in either direction with a large enough effect (not every such curve was filed as active); inconclusive means small, poorly fitted or top-dose-only effect, or another doubt; inactive means flat fitted curve, though single readings scatter.

What was measured:
[1] = target: Lysosomal acid glucosylceramidase (Homo sapiens) (UniProt P04062); assay: Glucocerebrosidase-p2 (AID 348; in the data active means potency below about 10 µM; further: potency means the concentration at half of the fitted maximal effect); conditions: purified GBA, blue fluorogenic substrate, 40 min
Summary of the method: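 Normal human glucocerebrosidase (0.2 nM) with blue fluorogenic substrate (80 uM final) in citrate/phosphate pH 5.9 with 10mM sodium taurocholate, 0.01% tween-20; 40 min RT, NaOH/glycine stop; fluorescence Ex 365/Em 440; AC50 from a titration from 0.6 nM upwards.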

[2] = AP1 Signaling Pathway (AID 357); conditions: ME-180 AP-1-bla reporter, EGF-induced, beta-lactamase ratio, 5 h; at 7.69 µM (top of the series) unless noted; further: on the % scale 0 is the no-effect control and ±100 the full control effect
Summary of the method: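 ME-180 cells with beta-lactamase reporter under AP-1 response element, stimulated with EC50 EGF; compounds tested in titration series, 5 h at 37 °C. CCF4 substrate added 2.5 h at room temperature; 460/530 nm emission ratio gave %activity and AC50.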

[3] = target: Cytochrome P450 1A2 (Homo sapiens) (UniProt P05177); assay: p450-cyp1a2 (AID 410; calls by dose curve; further: potency means the concentration at half of the fitted maximal effect;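 on activity change, negative = inhibition: -100% = full effect of reference inhibitor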); conditions: recombinant CYP1A2, luciferin-ME demethylation, luminescence; series mostly up to 57 µM
Summary of the method: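 O-Demethylation of luciferin 6' methyl ether by human CYP1A2 is monitored as luciferase luminescence. Substrate sits at Km (100uM); enzyme is 20nM. Values are scaled to 57 uM furafylline as maximal inhibition.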

[4] = NFAT Signaling Pathway (AID 444); conditions: Jurkat NFAT-bla M1, carbachol, beta-lactamase ratio, 5 h; at 7.69 µM (top of the series) unless noted;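 further: carbachol stimulus at about its EC50 of 1 µM final; on the % scale 0 is the no-effect control and ±100 the full control effect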
Summary of the method: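 Jurkat cells carrying an NFAT-driven β-lactamase reporter and co-transfected muscarinic M1 receptor were treated with compound plus carbachol (1 uM final, an EC50 level) for 5 h at 37 °C. CCF4 loading followed for 1 h at RT; 460/530 nm ratio gave %activity.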

[5] = Stat Signaling Pathway (AID 446); conditions: ME-180 (cervical carcinoma) SIE beta-lactamase reporter, IL-6 stimulated, 5 h; at 7.69 µM (top of the series) unless noted;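 further: ME-180 cervical cancer cells given 40 pM IL-6 alongside compound; SIE-controlled beta-lactamase reporter measured as 460/530 nm FRET emission ratio; on the % scale 0 is the no-effect control and ±100 the full control effect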
Summary of the method: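 Normalization used AC90 stimulation (300 pM IL-6) and AC90 inhibition (125 nM pan-JAK inhibitor at 40 pM IL-6). The underlying signal is SIE-driven beta-lactamase in ME-180 cells after 5 h IL-6 exposure with compound.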

[6] = target: Glucocorticoid receptor (Homo sapiens) (UniProt P04150); assay: GR-GFP Redistribution (AID 450;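 active means compounds whose dose series gives a full or clear partial fitted curve of increased nuclear translocation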; further: potency means the concentration at half of the fitted maximal effect); conditions: U2OS GR-GFP nuclear translocation, laser cytometry, 2 h
[7] = target: Glucocorticoid receptor (Homo sapiens) (UniProt P04150); assay: GR-EFC Redistribution (AID 451; calls by dose curve; further: potency means the concentration at half of the fitted maximal effect); conditions: CHO-K1 GR-EFC translocation, beta-gal luminescence, 2 h
Summary of the method: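 CHO-K1 cells stably expressing nuclear-localized β-gal enzyme acceptor and GR fused C-terminally to the enzyme donor fragment; ligand-driven nuclear translocation restores β-gal by complementation. Compounds titrated up to 46 uM final, 2 h at 37 °C; luminescence read.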

[8] = target: Mitogen-activated protein kinase 10 (Mus musculus) (UniProt Q61831); assay: JNK3 AlphaScreen Assay (AID 530); conditions: JNK3 lysate, c-Jun phosphorylation; series mostly up to 57.1 µM;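 further: kinase came from lysate of stimulated human HepG2 cells; signal reports phosphorylation of biotinylated GST-cJun 1-79 at Ser73 with 10 µM ATP; on the % scale 0 is the no-effect control and ±100 the full control effect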
Summary of the method: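 Phosphorylation of biotinylated GST-cJun(1-79) at Ser73 is measured by AlphaScreen proximity luminescence. Enzyme is JNK3 in HepG2 lysates activated with interleukin-1beta and tumor necrosis factor alpha; ATP is 10 uM final.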

[9] = target: Cytochrome P450 3A4 (Homo sapiens) (UniProt P08684); assay: qHTS Assay for Activators of Cytochrome P450 3A4 (AID 885; active means well fitted curve in the direction sought with a large enough effect; an effect the other way counts as inactive or inconclusive; further: nearly all actives have a fitted effect of over 65% in size); conditions: recombinant CYP3A4, Luciferin-PPXE luminescence, 60 min; series mostly up to 57.1 µM
Summary of the method: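 Human CYP3A4 dealkylates Luciferin-PPXE to luciferin, which luciferase detection converts to light. Substrate was at its KM (25uM), buffer 200mM KPO4, reaction 60 min at RT.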

[10] = target: Cytochrome P450 2D6 (Homo sapiens) (UniProt P10635); assay: qHTS Assay for Inhibitors and Substrates of Cytochrome P450 2D6 (AID 891; active means well fitted curve in the direction sought with a large enough effect; an effect the other way counts as inactive or inconclusive; further: potency means the concentration at half of the fitted maximal effect; nearly all actives have a fitted effect of over 60% in size); conditions: recombinant CYP2D6, luciferin-ME EGE luminescence; series mostly up to 57.1 µM
Summary of the method: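 Luminescent read-out of luciferin formed by 5 nM human CYP2D6 demethylating 30 uM Luciferin-ME EGE (Km level) over 60 min at room temperature after NADPH regeneration addition. Data normalized to full inhibition by 1.43 uM quinidine.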

[11] = Confirmation and Secondary Assay for Modulators of Hemoglobin Beta Chain Splicing at IVS2 654 locus (AID 910; active means well fitted curve in the direction sought with a large enough effect; an effect the other way counts as inactive or inconclusive;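 further: per-well total GFP intensity by laser scanning cytometry after 2-day treatment; % of control where 0% means no effect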); conditions: HeLa EGFP-654 splicing reporter, GFP fluorescence, 48 h; series mostly up to 38.3 µM
Summary of the method: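 HeLa cells stably carrying EGFP interrupted by mutant beta-globin IVS2-654 intron (CMV-driven) were treated with compound for 2 days at 37C; corrected splicing was scored as total peak GFP intensity per well (488 nm excitation, 500-520 nm emission).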

[12] = qHTS Assay for Lipid Storage Modulators (AID 1519; calls by dose curve); conditions: Drosophila S3 cells, BODIPY lipid droplet/cell ratio, laser cytometry, cells loaded with oleic acid; for activity change, negative = inhibition: at 57.5 µM (top of the series)
Summary of the method: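 Cells seeded at 5,000 per well were treated with compounds over a concentration series and loaded with oleic acid (400 uM, as added). Lipid droplet fluorescence (488 nm excitation, 500-530 nm channel) was read by laser-scanning cytometry and normalized to 20 uM Triacsin C.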

[13] = target: Ubiquitin carboxyl-terminal hydrolase 1 (Homo sapiens) (UniProt O94782); assay: Inhibitors of USP1/UAF1: Pilot qHTS (AID 504865; active means well fitted curve in the direction sought with a large enough effect; an effect the other way counts as inactive or inconclusive; further: nearly all actives have a fitted effect of over 35% in size; further: potency means the concentration at half of the fitted maximal effect); conditions: purified USP1/UAF1, Ub-rhodamine cleavage fluorescence; series mostly up to 54.9 µM
Summary of the method: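 USP1/UAF1 complex at 1 nM preincubated 15 min at room temperature with compound, then Ub-Rho substrate added at 150 nM final. Fluorescence (480/540 nm) read kinetically in 50 mM HEPES pH 7.8, 0.5 mM EDTA, 1 mM TCEP, 0.1 mg/ml BSA, 0.01% Tween-20.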

[14] = target: Cytochrome P450 3A4 (Homo sapiens) (UniProt P08684); assay: qHTS Assay for Inhibitors and Substrates of Cytochrome P450 3A4 (AID 884; active means well fitted curve in the direction sought with a large enough effect; an effect the other way counts as inactive or inconclusive; further: potency means the concentration at half of the fitted maximal effect; nearly all actives have a fitted effect of over 50% in size); conditions: recombinant CYP3A4, Luciferin-PPXE luminescence; series mostly up to 57.1 µM
Summary of the method: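 Luminescent readout of luciferin produced by CYP3A4 (20 nM) dealkylation of Luciferin-PPXE, 25 uM (its KM). NADPH-driven reaction ran 60 min at RT after 10 min compound preincubation; data scaled to 57 uM ketoconazole as 100% inhibition.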

[15] = Confirmation and Secondary Assay for Modulators of Hemoglobin Beta Chain Splicing at IVS2 705 locus (AID 930; active means well fitted curve in the direction sought with a large enough effect; an effect the other way counts as inactive or inconclusive;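 further: HeLa cells stably expressing the EGFP-705 splicing reporter; GFP fluorescence per well restored by corrected splicing of the IVS2-705 intron in EGFP; % of control where 0% means no effect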); conditions: HeLa EGFP-705 splicing reporter, GFP fluorescence, 48 h; series mostly up to 38.3 µM
Summary of the method: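 Per-well GFP, captured at 1 x 8 µm resolution with 488 nm excitation, served as the read-out for HeLa EGFP-705 cells incubated 2 days with test compound versus DMSO.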

[16] = target: 3',5'-cyclic-AMP phosphodiesterase 4B (Homo sapiens) (UniProt Q07343); assay: qHTS Assay for Inhibitors of PDE-IV (AID 607; active means well fitted activation curve with a large enough effect in the main read-out, with a control signal flat, not every such curve was filed as active; further: % of control where 0% means no effect); conditions: HEK293 ACTOne CNG channel cells, membrane potential fluorescence; series mostly up to 22.9 µM
Summary of the method: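 HEK293 ACTOne cells with CNG channel (1000/well), endogenous PDE4; membrane potential dye, compounds up to 22.9 uM final. Fluorescence Ex 535/Em 590; RO 20-1724 (100 uM final) as reference.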

[17] = measured here: cell count channel max response
[18] = measured here: lipid channel max response

Chain of Cytochrome P450 3A4 (Homo sapiens) (P08684 whole entry, looked up): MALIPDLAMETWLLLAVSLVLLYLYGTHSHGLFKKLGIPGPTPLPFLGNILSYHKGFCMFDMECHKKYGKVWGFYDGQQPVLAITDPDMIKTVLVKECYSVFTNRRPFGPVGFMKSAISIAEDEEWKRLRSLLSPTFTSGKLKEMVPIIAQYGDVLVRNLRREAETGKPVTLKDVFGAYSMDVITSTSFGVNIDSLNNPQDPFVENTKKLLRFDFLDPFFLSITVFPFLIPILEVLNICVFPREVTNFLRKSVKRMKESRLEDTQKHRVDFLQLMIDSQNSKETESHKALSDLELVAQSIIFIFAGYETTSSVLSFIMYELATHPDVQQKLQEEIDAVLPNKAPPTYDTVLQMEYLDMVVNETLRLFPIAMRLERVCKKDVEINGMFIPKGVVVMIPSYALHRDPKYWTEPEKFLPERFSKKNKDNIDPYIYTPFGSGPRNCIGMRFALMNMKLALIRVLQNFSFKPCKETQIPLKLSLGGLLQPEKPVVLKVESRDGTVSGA
Chain of 3',5'-cyclic-AMP phosphodiesterase 4B (Homo sapiens) (Q07343 whole entry, looked up): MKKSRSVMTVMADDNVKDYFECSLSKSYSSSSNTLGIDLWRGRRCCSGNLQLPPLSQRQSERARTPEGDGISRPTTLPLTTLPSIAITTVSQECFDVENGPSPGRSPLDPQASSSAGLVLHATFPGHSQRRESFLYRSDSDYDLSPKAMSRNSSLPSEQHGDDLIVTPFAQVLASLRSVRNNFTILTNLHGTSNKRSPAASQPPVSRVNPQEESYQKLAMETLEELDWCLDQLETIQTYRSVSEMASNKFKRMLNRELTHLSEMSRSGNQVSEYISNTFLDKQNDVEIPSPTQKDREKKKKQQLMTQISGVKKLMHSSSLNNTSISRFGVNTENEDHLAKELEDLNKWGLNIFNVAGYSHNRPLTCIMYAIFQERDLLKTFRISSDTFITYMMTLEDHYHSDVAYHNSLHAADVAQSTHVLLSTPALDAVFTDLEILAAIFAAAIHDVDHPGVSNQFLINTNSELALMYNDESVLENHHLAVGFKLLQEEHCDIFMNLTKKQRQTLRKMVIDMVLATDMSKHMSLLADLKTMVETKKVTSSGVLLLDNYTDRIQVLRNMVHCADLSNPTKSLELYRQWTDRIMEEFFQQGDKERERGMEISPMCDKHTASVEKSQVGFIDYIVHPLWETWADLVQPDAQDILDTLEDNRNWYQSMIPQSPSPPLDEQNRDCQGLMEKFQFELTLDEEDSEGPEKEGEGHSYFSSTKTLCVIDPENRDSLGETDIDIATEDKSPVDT
Chain of Lysosomal acid glucosylceramidase (Homo sapiens) (P04062 whole entry, looked up): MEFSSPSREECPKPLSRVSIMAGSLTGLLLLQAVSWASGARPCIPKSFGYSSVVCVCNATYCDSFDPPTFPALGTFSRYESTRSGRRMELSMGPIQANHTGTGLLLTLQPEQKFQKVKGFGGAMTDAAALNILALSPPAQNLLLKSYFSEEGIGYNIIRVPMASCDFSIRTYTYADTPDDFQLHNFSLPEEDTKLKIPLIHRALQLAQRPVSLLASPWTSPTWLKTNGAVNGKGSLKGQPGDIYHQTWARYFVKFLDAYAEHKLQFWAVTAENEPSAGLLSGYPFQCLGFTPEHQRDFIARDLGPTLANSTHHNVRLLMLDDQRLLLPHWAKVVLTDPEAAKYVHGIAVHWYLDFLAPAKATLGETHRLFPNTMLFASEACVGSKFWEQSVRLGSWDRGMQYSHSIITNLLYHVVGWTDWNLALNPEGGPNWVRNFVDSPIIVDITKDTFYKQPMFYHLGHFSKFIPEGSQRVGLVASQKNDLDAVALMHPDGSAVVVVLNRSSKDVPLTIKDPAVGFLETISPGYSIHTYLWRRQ
Chain of Cytochrome P450 1A2 (Homo sapiens) (P05177 whole entry, looked up): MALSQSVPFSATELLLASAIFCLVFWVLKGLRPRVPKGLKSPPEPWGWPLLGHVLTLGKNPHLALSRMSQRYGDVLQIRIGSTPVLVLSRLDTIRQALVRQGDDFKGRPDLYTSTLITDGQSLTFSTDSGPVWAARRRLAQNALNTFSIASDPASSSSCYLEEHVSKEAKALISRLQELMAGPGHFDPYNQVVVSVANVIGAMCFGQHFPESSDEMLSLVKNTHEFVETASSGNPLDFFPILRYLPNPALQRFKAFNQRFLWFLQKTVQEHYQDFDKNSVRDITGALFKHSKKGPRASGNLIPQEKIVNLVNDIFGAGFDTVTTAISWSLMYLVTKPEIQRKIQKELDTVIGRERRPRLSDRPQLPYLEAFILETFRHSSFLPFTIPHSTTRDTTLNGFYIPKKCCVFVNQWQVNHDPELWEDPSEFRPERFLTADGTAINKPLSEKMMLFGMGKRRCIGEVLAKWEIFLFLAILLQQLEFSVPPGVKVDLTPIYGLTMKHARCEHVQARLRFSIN
Chain of Glucocorticoid receptor (Homo sapiens) (P04150 whole entry, looked up, the tested form may be a part): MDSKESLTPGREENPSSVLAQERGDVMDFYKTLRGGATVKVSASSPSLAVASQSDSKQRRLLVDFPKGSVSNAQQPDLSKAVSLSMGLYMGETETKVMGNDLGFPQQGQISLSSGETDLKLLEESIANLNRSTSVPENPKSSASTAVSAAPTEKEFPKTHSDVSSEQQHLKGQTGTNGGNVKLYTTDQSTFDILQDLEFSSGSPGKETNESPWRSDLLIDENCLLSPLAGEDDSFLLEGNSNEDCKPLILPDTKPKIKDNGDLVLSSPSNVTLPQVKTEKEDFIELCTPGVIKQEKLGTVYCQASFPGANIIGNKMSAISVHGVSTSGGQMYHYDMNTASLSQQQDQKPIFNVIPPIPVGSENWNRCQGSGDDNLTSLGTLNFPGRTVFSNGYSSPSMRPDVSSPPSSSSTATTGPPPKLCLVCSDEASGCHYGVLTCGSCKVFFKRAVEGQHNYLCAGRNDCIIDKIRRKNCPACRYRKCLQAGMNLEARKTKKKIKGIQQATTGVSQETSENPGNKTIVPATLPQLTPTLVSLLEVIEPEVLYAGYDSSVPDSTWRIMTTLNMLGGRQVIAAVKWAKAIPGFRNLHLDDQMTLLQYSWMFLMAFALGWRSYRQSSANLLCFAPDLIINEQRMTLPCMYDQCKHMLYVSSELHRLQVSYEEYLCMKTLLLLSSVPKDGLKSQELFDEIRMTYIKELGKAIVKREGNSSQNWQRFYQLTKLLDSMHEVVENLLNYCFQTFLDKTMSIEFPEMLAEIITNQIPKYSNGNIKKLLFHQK
Chain of Ubiquitin carboxyl-terminal hydrolase 1 (Homo sapiens) (O94782 whole entry, looked up): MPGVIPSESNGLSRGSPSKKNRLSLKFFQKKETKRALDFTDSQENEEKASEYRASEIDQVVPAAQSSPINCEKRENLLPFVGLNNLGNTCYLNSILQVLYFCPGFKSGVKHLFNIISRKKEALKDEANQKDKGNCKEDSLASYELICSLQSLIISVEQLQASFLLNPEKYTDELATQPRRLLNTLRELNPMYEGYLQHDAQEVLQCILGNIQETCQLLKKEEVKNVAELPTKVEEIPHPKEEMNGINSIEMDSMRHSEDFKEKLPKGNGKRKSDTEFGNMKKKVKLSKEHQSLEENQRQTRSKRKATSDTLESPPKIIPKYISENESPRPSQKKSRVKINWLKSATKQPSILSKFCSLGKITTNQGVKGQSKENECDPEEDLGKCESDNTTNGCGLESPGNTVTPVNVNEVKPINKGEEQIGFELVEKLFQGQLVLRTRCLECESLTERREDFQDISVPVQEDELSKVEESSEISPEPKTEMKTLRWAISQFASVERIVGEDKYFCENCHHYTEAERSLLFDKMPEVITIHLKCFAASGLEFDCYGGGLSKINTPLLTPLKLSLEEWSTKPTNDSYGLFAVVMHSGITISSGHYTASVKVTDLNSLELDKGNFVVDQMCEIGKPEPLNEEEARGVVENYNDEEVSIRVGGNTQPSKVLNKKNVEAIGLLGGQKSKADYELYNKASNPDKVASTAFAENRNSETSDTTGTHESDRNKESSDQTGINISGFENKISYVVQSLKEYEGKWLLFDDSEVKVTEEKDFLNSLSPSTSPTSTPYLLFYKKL
Chain of Cytochrome P450 2D6 (Homo sapiens) (P10635 whole entry, looked up): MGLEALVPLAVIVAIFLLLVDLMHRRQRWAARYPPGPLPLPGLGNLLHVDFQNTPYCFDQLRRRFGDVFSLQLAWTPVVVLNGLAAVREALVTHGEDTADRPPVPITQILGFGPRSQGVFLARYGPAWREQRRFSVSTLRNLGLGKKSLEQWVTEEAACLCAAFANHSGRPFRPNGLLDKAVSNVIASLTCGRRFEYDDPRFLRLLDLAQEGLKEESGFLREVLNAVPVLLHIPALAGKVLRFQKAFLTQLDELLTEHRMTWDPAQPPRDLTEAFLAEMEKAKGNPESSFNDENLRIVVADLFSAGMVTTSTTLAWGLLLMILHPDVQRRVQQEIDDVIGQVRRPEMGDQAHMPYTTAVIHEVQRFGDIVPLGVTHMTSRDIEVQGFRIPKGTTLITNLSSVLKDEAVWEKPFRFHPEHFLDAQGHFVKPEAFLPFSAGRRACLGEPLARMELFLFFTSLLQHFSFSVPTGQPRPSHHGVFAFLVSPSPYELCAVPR

CN(C)Cc1ccccc1-c1nc(N(C)Cc2ccco2)c2ccccc2n1
inactive: Potency [1] > 11.4 µM | activity change, negative = inhibition [2] 9.21% | activity change, negative = inhibition [4] -18.4% | activity, negative = inhibition [5] 3.87% | Potency [6] > 46 µM | Potency [7] > 46 µM | Potency [8] | Potency [9] | Potency [11] | activity change, negative = inhibition [12] 6.11% | Potency [13]
active: Potency [3] 0.794 µM | Potency [10] 0.794 µM
24.7%: max response [12, 18]
17.4%: max response [12, 17]

c1ccc2c(Nc3ccncc3)nc(-c3ccoc3)nc2c1
inactive: activity change, negative = inhibition [2] -7.11% | activity change, negative = inhibition [4] -19.5% | activity, negative = inhibition [5] 3.23% | Potency [6] > 46 µM | Potency [7] > 46 µM | Potency [8] | Potency [9] | Potency [11] | outcome [15] | activity change, negative = inhibition [12] 14.9%
active: Potency [1] 7.37 µM | Potency [3] 0.158 µM | Potency [14] 1.26 µM | Potency [13] 44.7 µM
22.2%: max response [12, 18]
5.31%: max response [12, 17]

COc1ccc(C(=O)N2CCC3(CCN(C(=O)Nc4cccc(F)c4)CC3)CC2)cc1
13.8%: max response [12, 17]
inactive: Potency [1] > 11.4 µM | activity change, negative = inhibition [2] -28.3% | Potency [3] | activity change, negative = inhibition [4] 7.36% | activity, negative = inhibition [5] -5.59% | Potency [7] > 46 µM | Potency [8] | Potency [16] | activity change, negative = inhibition [12] 6.16%
22%: max response [12, 18]

COc1cccc(-c2nccc(NC3CCNCC3)n2)c1
active: Potency [3] 6.31 µM
inactive: Potency [1] > 11.4 µM | activity change, negative = inhibition [2] 6.93% | activity change, negative = inhibition [4] 8.54% | activity, negative = inhibition [5] 14.2% | Potency [6] > 46 µM | Potency [7] > 46 µM | Potency [8] | Potency [16] | outcome [15] | activity change, negative = inhibition [12] 0.723% | Potency [13]
1.95%: max response [12, 18]
4.24%: max response [12, 17]

CC(C)NC(=O)N1CCC2(CC1)CCN(C(=O)c1cnccn1)CC2
17.7%: max response [12, 18]
15.3%: max response [12, 17]
inactive: Potency [1] > 11.4 µM | activity change, negative = inhibition [2] -0.14% | Potency [3] | activity change, negative = inhibition [4] 7.26% | activity, negative = inhibition [5] -2.84% | Potency [7] > 46 µM | Potency [8] | Potency [16] | activity change, negative = inhibition [12] 0.356%

O=S(=O)(c1ccccc1)N1CCC[C@@]2(CCN(Cc3nccs3)C2)C1
inactive: Potency [1] > 11.4 µM | activity change, negative = inhibition [2] -10.5% | activity change, negative = inhibition [4] -1.46% | activity, negative = inhibition [5] -1.53% | Potency [7] > 46 µM | Potency [8] | Potency [16] | Potency [9] | activity change, negative = inhibition [12] 0.281%
15.6%: max response [12, 18]
active: Potency [3] 15.8 µM | Potency [14] 3.16 µM | Potency [10] 2.51 µM
10.8%: max response [12, 17]
